Measurements from PubChem BioAssay (NCATS).
Records with an inconclusive call do not appear. Entries that show only a call come without a potency. A number with no mark means an inactive call. Activity calls are given as the source filed them. Calls come from the whole dose curve; as a rule, active = well fitted curve in the direction sought with a large enough effect; inconclusive = small, poorly fitted or top-dose-only effect, or another doubt; inactive = no such curve, though single readings can be large; an effect the other way counts as inactive or inconclusive.

Experiments:
[1] = molecular target: Cytochrome P450 3A7 (Homo sapiens) (UniProt P24462); test: Cytochrome P450 family 3 subfamily A member 7 (CYP3A7) small molecule antagonists: luciferase biochemical qHTS assay (AID 1963596); note: nearly all actives have a fitted effect of over 40% in size; note: potency is the fitted concentration of half-maximal effect
Method in brief: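 Compounds were screened in qHTS format for interference with CYP3A7 turnover of a proluciferin substrate. Reactions ran 1 h at room temperature after NADPH regeneration solution was added, then luciferin product was detected by luminescence.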

[2] = Viability qHTS for spleen associated tyrosine kinase inhibitor (SYKi) naive MV4-11 cells (AID 1963823); note: nearly all actives have a fitted effect of over 40% in size; note: potency is the fitted concentration of half-maximal effect
Method in brief: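 SYK inhibitor-naive MV4-11 cells, 500 per well, exposed to compounds for 72 hr at 37 C, 5% CO2. Viability read as CellTiter-Glo luminescence after 10 min at room temperature.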

[3] = Viability qHTS for spleen associated tyrosine kinase inhibitor (SYKi) drug resistant MV4-11 cells (AID 1963824); note: nearly all actives have a fitted effect of over 35% in size; note: potency is the fitted concentration of half-maximal effect
Method in brief: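 SYK-inhibitor-resistant MV4-11 AML cells were seeded at 500 per well onto compound and cultured 72 hours (37 °C, 5% CO2). CellTiter-Glo was then added, and after 10 min at room temperature, luminescence gave viability.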

[4] = Cellular viability qHTS for adrenocortical cancer (ACC) cell line SW-13 (AID 1963989); conditions: SW-13 ACC cells viability, CellTiter-Glo, 48 h; activity (max response): stronger effect = lower value; note: nearly all actives have a fitted effect of over 65% in size; note: potency is the fitted concentration of half-maximal effect;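 for activity (max response): cells grown in serum-free medium with ITS supplement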
Method in brief: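 Luminescent ATP read-out (CellTiter-Glo, 20 min at room temperature) measured metabolically competent SW-13 cells after 48 h compound treatment. Final concentrations spanned up to 46 uM; bortezomib served as positive control.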

[5] = Cellular viability qHTS for adrenocortical cancer (ACC) cell line NCI-H295R (AID 1963990); note: nearly all actives have a fitted effect of over 60% in size; note: potency is the fitted concentration of half-maximal effect
Method in brief: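 IC50 and maximal efficacy derive from four-parameter logistic modelling of titration curves, with reads scaled between DMSO-only wells (0%) and doxorubicin hydrochloride (100% inhibition). Compounds spanned up to 46 uM over 48 h.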

[6] = Quantitative highthroughput screen to assess conditional lethalithy of NOMO1 cells grown in RPMI1640 with untreated serum (RPMI+s) (AID 1963876); note: nearly all actives have a fitted effect of over 35% in size
Method in brief: (§1)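 Each medium arm—HPLM with 10% dialyzed FBS, or RPMI1640 with 5 mM glucose and 10% untreated or dialyzed FBS—was screened against an 11-point, 3-fold compound titration for 48 h at 37 °C, with CellTiter-Glo luminescence as endpoint.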

[7] = Quantitative highthroughput screen to assess conditional lethalithy of NOMO1 cells grown in RPMI1640 with dialyzed fetal bovine serum (RPMI+ds) (AID 1963877); note: series mostly up to about 46 µM; nearly all actives have a fitted effect of over 30% in size
Method in brief: as §1

[8] = Quantitative highthroughput screen to assess conditional lethalithy of NOMO1 cells grown in Human Plasma-Like Medium with dialyzed fetal bovine serum (HPLM+ds) (AID 1963878); note: nearly all actives have a fitted effect of over 35% in size
Method in brief: as §1

[9] = Quantitative highthroughput screen to assess conditional lethalithy of P12 Ichikawa cells grown in RPMI1640 with untreated serum (RPMI+s) (AID 1963881); conditions: Potency: viability; note: series mostly up to about 46 µM; nearly all actives have a fitted effect of over 35% in size
Method in brief: as §1

[10] = Quantitative highthroughput screen to assess conditional lethalithy of SEM cells grown in Human Plasma-Like Medium with dialyzed fetal bovine serum (HPLM+ds) (AID 1963882)
Method in brief: as §1

[11] = Quantitative highthroughput screen to assess conditional lethalithy of SEM cells grown in RPMI1640 with unreated serum (RPMI+s) (AID 1963883); note: nearly all actives have a fitted effect of over 35% in size
Method in brief: as §1

[12] = Quantitative highthroughput screen to assess conditional lethalithy of P12 Ichikawa cells grown in RPMI1640 with dialyzed fetal bovine serum (RPMI+ds) (AID 1963880); conditions: Potency: P12-Ichikawa viability; note: nearly all actives have a fitted effect of over 35% in size
Method in brief: as §1

Chain of Cytochrome P450 3A7 (Homo sapiens) (P24462 whole entry, looked up): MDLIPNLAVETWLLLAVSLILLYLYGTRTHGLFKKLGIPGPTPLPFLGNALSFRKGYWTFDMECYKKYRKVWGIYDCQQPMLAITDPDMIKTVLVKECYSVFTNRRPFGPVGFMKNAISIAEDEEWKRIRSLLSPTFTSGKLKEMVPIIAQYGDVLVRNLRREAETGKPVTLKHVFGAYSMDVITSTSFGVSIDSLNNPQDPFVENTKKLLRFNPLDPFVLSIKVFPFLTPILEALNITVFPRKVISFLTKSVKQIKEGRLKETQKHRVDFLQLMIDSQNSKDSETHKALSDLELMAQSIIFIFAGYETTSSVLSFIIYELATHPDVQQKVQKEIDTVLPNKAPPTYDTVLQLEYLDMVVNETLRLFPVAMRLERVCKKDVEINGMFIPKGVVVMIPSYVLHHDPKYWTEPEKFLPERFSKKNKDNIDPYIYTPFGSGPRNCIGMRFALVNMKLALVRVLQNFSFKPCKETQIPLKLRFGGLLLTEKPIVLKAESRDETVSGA

CN1[C@@H]2CC[C@H]1CC(OC(=O)c1cc(Cl)cc(Cl)c1)C2 (stereo partly specified)
Potency [1]: inactive | Potency [2]: inactive | Potency [3]: inactive | activity (max response) [4]: -16.8%

CCN(CC)CCOC(=O)C(O)(c1ccccc1)c1ccccc1
Potency [1]: inactive | Potency [2]: inactive | Potency [3]: inactive | activity (max response) [4]: 1.88% | Potency [5]: inactive

c1cncc(OC[C@@H]2CCN2)c1
Potency [1]: inactive | Potency [2]: inactive | Potency [3]: inactive

NC(=O)OCCCc1ccccc1
Potency [1]: inactive | Potency [2]: inactive | Potency [3]: inactive | activity (max response) [4]: 11.5% | Potency [5]: inactive

CNC(=O)NC(O)C(Cl)(Cl)Cl (stereo unspecified)
Potency [1]: inactive | Potency [2]: inactive | Potency [3]: inactive

CC[N+]1(CC)CCC(OC(=O)C(O)(c2ccccc2)c2ccccc2)C1 (stereo unspecified)
Potency [1]: inactive | Potency [2]: inactive | Potency [3]: inactive | activity (max response) [4]: 5.92%

CN=C(NS(=O)(=O)c1ccc(Cl)cc1)N1C[C@H](c2ccccc2)C(c2ccc(Cl)cc2)=N1
Potency [1]: inactive | Potency [2]: 20.6 µM (active) | Potency [3]: 20.6 µM (active)

COC(=O)C(Cl)C(=O)OC
Potency [1]: inactive | Potency [2]: inactive | Potency [3]: inactive | activity (max response) [4]: -3.15% | Potency [5]: inactive

c1ccc(C2CC2)c(OCC2=NCCN2)c1
Potency [1]: inactive | Potency [2]: inactive | Potency [3]: inactive | activity (max response) [4]: -5.68% | Potency [5]: inactive

COC(=O)[C@@H](N)CCCN/C(N)=N/[N+](=O)[O-]
Potency [1]: inactive | Potency [2]: inactive | Potency [3]: inactive | activity (max response) [4]: 3% | Potency [5]: inactive

CCCC(C)(COC(N)=O)COC(=O)NC(C)C (stereo unspecified)
Potency [1]: inactive | Potency [2]: inactive | Potency [6]: inactive | Potency [7]: inactive | Potency [8]: inactive | Potency [9]: inactive | Potency [10]: inactive | Potency [11]: inactive | activity (max response) [4]: 8.8% | Potency [5]: inactive

CC(C)(C)NCC(O)c1cc(Cl)c(N)c(Cl)c1 (stereo unspecified)
Potency [1]: inactive | Potency [2]: inactive | activity (max response) [4]: 11.4% | Potency [5]: inactive

CN[C@@H](C)[C@H](O)c1ccccc1
Potency [1]: inactive | Potency [2]: inactive | Potency [3]: inactive | activity (max response) [4]: -4.49% | Potency [5]: inactive

CC[N+](CC)(CC)CC
Potency [1]: inactive | Potency [2]: inactive | Potency [3]: inactive | activity (max response) [4]: 9.95% | Potency [5]: inactive

CCOC(=O)NC(C)(C)Cc1ccc(Cl)cc1
Potency [1]: inactive | Potency [2]: inactive | activity (max response) [4]: -3.94%

Oc1ccc2c3c1O[C@H]1[C@@H](O)C=C[C@H]4[C@@H](C2)NCC[C@@]341
Potency [1]: inactive | Potency [2]: inactive | activity (max response) [4]: -14.8% | Potency [5]: inactive

CC(O)CN1CCN(CC(=O)[O-])CCN(CC(=O)[O-])CCN(CC(=O)[O-])CC1.[Gd+3] (stereo unspecified)
Potency [1]: inactive | Potency [2]: inactive | Potency [3]: inactive | activity (max response) [4]: 0.662% | Potency [5]: inactive

CCC(C)C(C)(COC(N)=O)COC(N)=O (stereo unspecified)
Potency [1]: inactive | Potency [2]: inactive | activity (max response) [4]: 2.89% | Potency [5]: inactive

Nc1ccccc1C(=O)O
Potency [1]: inactive | Potency [2]: inactive | Potency [5]: inactive

CCN(Cc1ccc(Cl)nc1)/C(=C/[N+](=O)[O-])NC
Potency [1]: inactive | Potency [2]: inactive | Potency [3]: inactive | activity (max response) [4]: 3.71% | Potency [5]: inactive

CN1C(=O)CN=C(c2ccccc2)c2cc([N+](=O)[O-])ccc21
Potency [1]: inactive | Potency [2]: inactive | Potency [3]: inactive | Potency [5]: inactive

Oc1cccc2cccnc12
Potency [1]: inactive | Potency [2]: inactive | Potency [3]: inactive | Potency [5]: inactive

C=C1CC[C@@]2(O)[C@H]3Cc4ccc(O)c5c4[C@@]2(CCN3CC2CC2)[C@H]1O5
Potency [1]: inactive | Potency [2]: inactive | activity (max response) [4]: 2.67%

CCCN(CCC)c1c([N+](=O)[O-])cc(S(N)(=O)=O)cc1[N+](=O)[O-]
Potency [1]: 1.12 µM (active) | Potency [2]: 21.7 µM (active) | Potency [3]: 21.7 µM (active) | Potency [4]: 7.94 µM (active) | Potency [5]: 7.94 µM (active)

CCCC[N+]1(C)[C@@H]2CC(OC(=O)[C@H](CO)c3ccccc3)C[C@H]1[C@@H]1O[C@@H]12 (stereo partly specified)
Potency [1]: inactive | Potency [2]: inactive | activity (max response) [4]: 15.3% | Potency [5]: inactive

CN(C)[C@@H]1C(=O)C(C(N)=O)=C(O)[C@@]2(O)C(=O)C3=C(O)c4c(O)cccc4[C@@](C)(O)[C@H]3[C@H](O)[C@@H]12
Potency [1]: inactive | Potency [2]: inactive | Potency [12]: inactive | Potency [9]: inactive | Potency [10]: inactive | Potency [11]: inactive | activity (max response) [4]: 4.8% | Potency [5]: inactive

CCN[C@H](C)Cc1cccc(C(F)(F)F)c1
Potency [1]: inactive | Potency [2]: inactive | activity (max response) [4]: -4.65% | Potency [5]: inactive

NP(N)(=O)NC(=O)c1ccc(F)cc1
Potency [1]: inactive | Potency [2]: inactive | Potency [3]: inactive | activity (max response) [4]: 6.62% | Potency [5]: inactive

O=C(CCCCl)c1ccc(F)cc1
Potency [1]: inactive | Potency [2]: inactive | Potency [3]: inactive | Potency [5]: inactive

Cc1ccc([N+](=O)[O-])[c]2c1[O][Hg]2
Potency [1]: 0.617 µM (active) | Potency [2]: 0.0944 µM (active) | Potency [4]: 0.231 µM (active)

O=C1c2ccccc2C(=O)c2ccccc21
Potency [1]: inactive | Potency [2]: inactive | activity (max response) [4]: 3.51% | Potency [5]: inactive

COP(=S)(OC)Oc1cc(Cl)c(Cl)cc1Cl
Potency [1]: 13.8 µM (active) | Potency [2]: inactive | Potency [3]: inactive | activity (max response) [4]: 7.21% | Potency [5]: inactive

C1CCC(NC2CCCCC2)CC1
Potency [1]: inactive | Potency [2]: inactive | Potency [3]: inactive | Potency [5]: inactive

CCc1ccc(C2CCNCC2)cc1
Potency [1]: inactive | Potency [2]: inactive | activity (max response) [4]: -14% | Potency [5]: inactive

O=C(O)COc1ccccc1
Potency [1]: inactive | Potency [2]: inactive | Potency [3]: inactive | activity (max response) [4]: 18.4% | Potency [5]: inactive
